LASV entry inh: qHTS for Inhibitors of binding or entry into cells for Lassa Virus. Potency, µM (top dose mostly 37.9 µM), for inactives: at the highest dose activity change, negative = inhibition, actives largely listed as inhibitors. actives 1.2% (n = 300,000). Lassa virus pseudotype entry inhibition, cell reporter; calls by dose curve; tested in HEK293 cells; note: nearly all actives have a fitted effect of over 50% in size
AMA1-RON2 inh: qHTS for Inhibitors of AMA1-RON; Towards Development of Antimalarial Drug Lead: Primary Screen | Plasmodium falciparum AMA1 (3D7) - RON2 peptide interaction | AlphaScreen AMA1-biotinylated RON2 peptide binding | Potency, µM (top dose mostly 58.2 µM), for inactives: at the highest dose activity change, negative = inhibition, hits mostly inhibitors | actives 0.2% (n = 360,000) | AID 720542, 2013;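 note: 0% = vehicle wells and -100% = peptide control; nearly all actives have a fitted effect of over 45% in size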
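AMA1 (3D7) with his tag at 25 nM final met compounds first, then biotinylated RON2 peptide at 25 nM; detection used donor plus acceptor beads, 10 µg/mL apiece, read by AlphaScreen after 30 min at room temperature.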
Marburg entry inh: qHTS for inhibitors of binding or entry into cells for Marburg Virus. Marburg virus pseudotyped entry inhibition, cell reporter. Potency, µM (highest dose often 37.8 µM), for the others: at the highest dose activity change, negative = inhibition, hits mostly inhibitors. actives 1.8% (n = 300,000); calls by dose curve; tested in HEK293 cells
AmpC inh detg: qHTS Inhibitors of AmpC Beta-Lactamase (assay with detergent). AID 485294, 2010. AmpC hydrolysis of nitrocefin, absorbance 480 nm, 0.01% Triton. P00811. actives 0.041% (n = 370,000). Potency, µM (series often up to 114 µM), inactives show at the top dose activity change, negative = inhibition, actives largely listed as inhibitors;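 note: 0% = no-compound wells and -100% = no-enzyme wells; nearly all actives have a fitted effect of over 25% in size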
Target sequence (P00811 whole entry, looked up): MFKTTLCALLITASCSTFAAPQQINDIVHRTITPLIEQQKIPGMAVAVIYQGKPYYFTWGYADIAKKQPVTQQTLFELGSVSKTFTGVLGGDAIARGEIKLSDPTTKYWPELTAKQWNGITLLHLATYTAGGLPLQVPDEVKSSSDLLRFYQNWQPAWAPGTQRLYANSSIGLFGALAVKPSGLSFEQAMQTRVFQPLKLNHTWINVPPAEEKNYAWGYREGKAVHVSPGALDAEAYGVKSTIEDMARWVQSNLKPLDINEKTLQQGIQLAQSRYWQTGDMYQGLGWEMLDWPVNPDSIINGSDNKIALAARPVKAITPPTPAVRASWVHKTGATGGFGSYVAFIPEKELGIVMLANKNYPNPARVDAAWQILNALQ
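AmpC (5.3 nM in the dispensed reagent) in 20 mM phosphate pH 7.0 with 0.01% (detergent screen) or 0.0001% Triton X-100 was preincubated with compounds for 15 min at room temperature. Nitrocefin was then added from an 800 uM solution, and hydrolysis was followed at 480 nm.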
AmpC no deterg: qHTS Inhibitors of AmpC Beta-Lactamase (assay without detergent) | AmpC nitrocefin hydrolysis, absorbance 480 nm, 0.0001% Triton | P00811 | Potency, µM (series often up to 57.1 µM), for the others: top-dose activity change, negative = inhibition, most hits filed as inhibitors | actives 0.52% (n = 330,000);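 note: plate controls were no compound for no effect and no enzyme for full effect; nearly all actives have a fitted effect of over 20% in size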
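AmpC (5.3 nM in the dispensed reagent) in 20 mM phosphate pH 7.0 with 0.01% (detergent screen) or 0.0001% Triton X-100 was preincubated with compounds for 15 min at room temperature. Nitrocefin was then added from an 800 uM solution, and hydrolysis was followed at 480 nm.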
Starred values were filed as active, the others as inactive; ? = inconclusive; / = not tested or not shown; [ ] = dose if it differs, or a comment. Sampled rows, rich in hits. Any-hit rate of the full collection: about 2.3%. Unless noted, calls come from the whole dose curve; as a rule, active = well fitted curve in the direction sought with a large enough effect; inconclusive = small, poorly fitted or top-dose-only effect, or another doubt; inactive = no such curve, though single readings can be large; an effect the other way counts as inactive or inconclusive. Unless noted, % is set by controls: 0 for no effect and ±100 for the full control effect; potency is the fitted concentration of half-maximal effect.

SMILES	LASV entry inh	AMA1-RON2 inh	Marburg entry inh	AmpC inh detg	AmpC no deterg
COc1cccc(NC(=O)[C@@H]2CC(=O)n3cnnc3S2)c1	/	/	14%	/	/
CCOc1ccc(S(=O)(=O)Nc2cc(Sc3ncn[nH]3)c3oc(=O)sc3c2)cc1	/	/	/	-7%	5.6µM*
CCOc1ccc(-c2nnc(-c3ccccc3)n2-c2ccccc2)cc1	13%	-5%	-4%	1%	5.6µM*
O=S(=O)(Nc1cccc2cccnc12)c1ccc(S(=O)(=O)N2CCCC2)cc1	8.2µM*	97%	?	-5%	-35%
CCOc1ccc(NS(=O)(=O)c2ccc3[nH]c4c(c3c2)CCCCC4)cc1	-21%[46.1 µM]	/	/	26%	/
COc1cc(NC(=O)CN2C(=O)NC(C)(CCC(C)C)C2=O)cc(OC)c1 (stereo not given)	-17%	-19%	?	?	5%
O=C(Nc1ccc(N2CCN(C(=O)c3ccccc3)CC2)c(Cl)c1)c1ccc(Br)o1	21µM*	11%	?	-7%	-5%
Cc1cc(O)c(C(=O)/C=C/c2ccc(Cl)cc2)c(=O)o1	23%	58%	22%	-1%	25µM*
COc1ccc2c(c1)[C@@]1(OCCC=C[C@@H]1C)C(=O)N2Cc1ccccc1C(F)(F)F	/	/	-15%[14.2 µM]	/	/
CC1CCN(Cc2c(C(=O)N/N=C/c3cc(Br)ccc3O)nnn2-c2nonc2N)CC1	?	64%	2µM*	?	-46%
COCCNC(=O)CSc1cn(CC(=O)N2CCCCCC2)c2ccccc12	-5%[46.1 µM]	/	/	3%	/
CN(C=[N+](C)C)c1cccc2c1C(=O)c1ccccc1C2=O	?	32µM*	?	-6%	-28%
Cc1cc(/C=C2\SC(=S)NC2=O)c(C)n1-c1cccc(O)c1	/	61%	/	6%	18µM*
CC1Cc2cc(-c3csc(NC(=O)Cc4ccccc4)n3)ccc2N1S(C)(=O)=O (stereo not given)	?	-7%	10µM*	?	-42%
CCc1cc(=O)oc2cc(C)c(CN3CCC[C@@H](C)C3)c(O)c12	/	/	14%	/	/
COc1cc(/C=N/NC(=O)CCOc2ccccc2C)cc(Br)c1O	0%	-2%	-24%[46.1 µM]	1%	22µM*
COc1ccc(N2CCN(C(=O)Cc3ccc(C)cc3)CC2)cc1	0%	-12%	2%	-10%	12%
Cc1ccc2nc(/C(C#N)=C/c3ccc(O)c(O)c3)[nH]c2c1	?	48%	?	15%	20µM*
CC(C)c1ccc(OCc2ccc(C(=O)N(C)C)o2)cc1	?	16%	?	-6%	48%
CC(C)(C)c1ccc(C(=O)Nc2sc3c(c2C(=O)O)CCC3)cc1	?	7%	3.2µM*	?	-35%
COc1ccc(CCN2C(=O)c3[nH]nc(-c4ccccc4O)c3C2c2cccc(OC)c2)cc1 (stereo not given)	?	/	13µM*	13%	/
COc1ccc(C(=O)COC(=O)c2cc([N+](=O)[O-])ccc2N2CCOCC2)c(OC)c1	-11%	5%	2.2µM*	-17%	27%
C=CCOc1ccccc1CN1CCC(Oc2ccc(C(=O)N3CCCCC3)cc2)CC1	-17%	-5%	3.2µM*	2%	-7%
c1ccc(Oc2ccc(Nc3ncc(-c4ccccc4)o3)cc2)cc1	0.25µM*	/	/	/	/
C=C(C)COc1ccc(-c2n[nH]c(C)c2Oc2ccccc2OC)c(O)c1	?	-10%	?	-6%	-22%
COc1ccc(NC(=O)CSc2nc(-c3cccs3)cc(C(F)(F)F)n2)cc1OC	?	/	/	2%	/
O=C(OCc1ccccc1)c1ccc(NCc2cc(O)ccc2O)cc1	2.5µM*	-29%	?	/	/

Compound activity deposited in PubChem BioAssay by National Center for Advancing Translational Sciences (NCATS).
